Bioassay records as filed in PubChem BioAssay.
The entries come from a sample that favours hits as a whole.
TTR transcr act: TTR transcription activation, primary screen; 92,000 tested, 1.3% active; activation, % at 16.7 µM; SH-SY5Y TTR promoter Gaussia luciferase, luminescence; 100% = recombinant luciferase protein wells;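 active means activation above the mean of all tested compounds plus 3 SD, cut at about 9.5% in these data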;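 further: cells exposed to compounds for one day before reading; 0% = median of all test compound wells on the plate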
HuH7 TTR inh: HuH7 TTR transcription inhibition, counter-screen | shares compounds with TTR transcr act | 1,100 tested, 4% active | AID 1117279 | HuH7 TTR promoter-Gaussia luciferase reporter, luminescence | inhibition, % at 16.7 µM;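 active means average inhibition above the solvent-only control wells' mean plus 3 SD, cut at about 15% in these data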;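 further: 0% = cells with DMSO only and 100% = cells with inhibitor control FD; inhibitors lower well luminescence so higher value means more inhibition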
TTR up confirm: confirmation of human transthyretin transcription activators | shares compounds with TTR transcr act | SHSY5Y TTR promoter Gaussia luciferase, luminescence; 100% = purified Lucia enzyme wells, no cells | activation, % at 16.7 µM | 1,100 tested, under 10 active | AID 1117280;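 active means mean activation above a set limit taken from the earlier primary screen, cut at about 11% in these data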;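 further: 0% = DMSO-treated cells and 100% = recombinant Lucia luciferase without cells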
An asterisk follows results filed as active.

SMILES	TTR transcr act	others
CC(=O)C1CCC2C3CCC4CC(=O)CCC4(C)C3C(O)CC12C (stereo not given)	10*	HuH7 TTR inh=-1;TTR up confirm=-1
O=C(O)CCCc1nc2ccccc2s1	-2
CCOC(=O)C1=C[C@@H](C(C)C)N(S(=O)(=O)c2ccc([N+](=O)[O-])cc2)[C@H]1c1ccccc1	-3
O=C(NCc1ccccc1)N1CCC(Cc2ccccc2)CC1	0
O=C(NCCO)c1nc(C(=O)c2ccccc2)c2ccccc2n1	3
CN(c1ccc([N+](=O)[O-])cc1)c1cc2c(c3c1ccn3C)C1CCC2C1 (stereo not given)	2
O=C1CN(C(=O)c2ccc(Cl)c([N+](=O)[O-])c2)c2ccccc2N1	0
NC(=NCCc1ccccc1)NS(=O)(=O)c1cccs1	19*	HuH7 TTR inh=-8;TTR up confirm=0
CCOC(=O)C1CCN(S(=O)(=O)c2ccc3[nH]c(=O)oc3c2)CC1	1
Cc1cccc(C)c1NC(=O)C(c1ccncc1)n1c(=O)c(-c2ccco2)nc2ccccc21 (stereo not given)	-1
COC[C@@H]1CCCN1c1cccc2c1S(=O)(=O)N(C1CC1)CCCO2	-1
CCNc1ncnc2c1cnn2C1CCCO1 (stereo not given)	10*	HuH7 TTR inh=-8;TTR up confirm=1
CCC(=O)N[C@H]1CC[C@@H](CCn2cc(C3CC3)nn2)O[C@@H]1CO	0
Cc1cc(-c2ccccc2)nc(-c2ccccc2)c1C	19*	HuH7 TTR inh=-20;TTR up confirm=0
C[C@H]1C2CC(OC(=O)Nc3ccccc3C(F)(F)F)C(C2)[C@H]2CCCCN21 (stereo not given in full)	0
C[C@H](CO)N1C[C@H](C)[C@H](CN(C)C(=O)Nc2cccc3ccccc23)Oc2ncc(Br)cc2C1=O	-1
Cc1ccc(SCCN2CCC(O)CCC2=O)cc1 (stereo not given)	23*	HuH7 TTR inh=-9;TTR up confirm=0
CCC(C(=O)NC1CCCC1)n1c(-c2ccccn2)nc2ccccc21 (stereo not given)	-2
C#CCOCCOCCOCCNc1nc(N2CCN(C(=O)[C@H](CCCN=C(N)N)n3cc(C(N)[C@@H](C)CC)nn3)CC2)nc(N2CCN(C(=O)[C@H](CCCCN)n3cc([C@@H](N)CC(N)=O)nn3)CC2)n1 (stereo not given in full)	-2
CC(C)C(=O)N1CCC1(C)C(=O)Nc1ccc(-n2cccc2)cc1 (stereo not given)	-1
COc1ccc(NC(=O)CSc2nc3ccccc3c(=O)n2CCCN2CCOCC2)c(OC)c1	2
COc1ccccc1CN(C)C(=O)CSCC(=O)Nc1ccccc1F	-1
O=C(O)CCC(=O)N1CCN(c2ncccc2C(F)(F)F)CC1	2
O=C(CC[C@H]1O[C@@H](n2ccc(=O)[nH]c2=O)[C@H](O)[C@@H]1O)N[C@H](Cc1ccccc1)C(=O)NCC1CCCCC1	-1
Cc1nnc(SCc2ccc(Cl)cc2)nc1/C=C/N(C)C	9.7*	HuH7 TTR inh=17*;TTR up confirm=-2
SMILES	TTR transcr act	others
Cc1ccccc1NC(=O)CCCCCN1C(=O)[C@@H]2Cc3ccccc3CN2C1=O	-1
Cc1ccc(CNC(=O)O[C@H]2CC[C@@]34CCCN3C(=O)CCC[C@H]4C2)o1	1
CC(C)(C)C(=O)NCCCc1nc2ccccc2n1CCCOc1ccc(Cl)cc1	-7
COC(=O)COc1ccc(S(=O)(=O)Nc2ccc3c(c2)OCO3)cc1Cl	0
COc1ccc(C(=S)N2CCCC2)cc1Br	1
CCOC(=O)c1[nH]c2ccc(F)cc2c1NC(=O)Nc1ccccc1OC	15*	HuH7 TTR inh=-20;TTR up confirm=0
CC(COc1ccc(C#N)cc1)CN1CCC(C(O)(c2ccccc2)c2ccccc2)CC1 (stereo not given)	-1
O=C(Cc1cccs1)N1CCN(S(=O)(=O)c2ccc(F)c(F)c2)CC1	10*	HuH7 TTR inh=-11;TTR up confirm=1
COc1ccc(OC)c(C2C(C(=O)O)c3ccccc3C(=O)N2C)c1 (stereo not given)	-2
CCOC(=O)[C@]12CCCC=C1N(Cc1ccc(OC)cc1)C(=O)[C@@H]2CC(=O)NCC12CC3CC(CC(C3)C1)C2	0
C=C(C)CCC(C)N1CCC(n2nccc2NC(=O)CCOc2ccccc2)CC1 (stereo not given)	-1
O=C(CN1C(=O)NC(CCc2ccccc2)C1=O)N1CCCCCC1 (stereo not given)	1
CC1COc2c3ccccc3nn21 (stereo not given)	1
C#CCNC(=O)C[C@H]1C[C@@]2(C(=O)OC)C(=C[C@H](C(C)C)O[C@@H]2C2CC2)N(Cc2ccc(Cl)cc2Cl)C1=O	2
CCN(C[C@H]1N[C@@](C)(C(=O)OC)[C@H]2C(=O)N(C)C(=O)[C@@H]12)C(=O)Nc1ccc(OC)cc1	1
CCOC(=O)c1[nH]c2ccccc2c1NC(=O)NC(C)C	1
CCCCN1CCCOc2cc(Br)ccc2S1(=O)=O	0
Cc1cccc(C)c1-n1nnnc1C1(C)CCC(=O)N1Cc1ccco1 (stereo not given)	1
CCOC(=O)c1c(-c2ccccc2)oc2ccc(O)c(CN3CCOCC3)c12	-4
